# Data from PubChem BioAssay.
# Values joined by “and” are separate entries in the source; they are usually repeats but may differ in a detail not shown here. Equal values may be shown once. Records with an inconclusive call do not appear. Active and inactive are the calls of the source. Unless noted, no stated cut-off is given here; in the data, active means inhibition above about 80%; inactive means the rest.
# Legend:
# [1] = hESC survival regulators, cell-based (AID 493140; call rule not given here;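 further: cells exposed to compounds for four days before counting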); conditions: human embryonic stem cell survival screen; stronger effect = higher value
# [2] = growth inhibition of DIPG glioma cells, dose response, cell-based, SU-DIPG-XVII, MIPE5.0, CellTiter-Glo, qHTS (AID 1347060; cut-off not given, nearly all actives have AC50 up to about 26 µM); conditions: SU-DIPG-XVII viability, CellTiter-Glo ATP luminescence
# [3] = growth inhibition of DIPG glioma cells, dose response, cell-based, JHH-DIPG-1, MIPE4.0, CellTiter-Glo, qHTS (AID 1347062; cut-off not given, nearly all actives have AC50 up to about 27 µM;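 on AC50: cells exposed to compound for two days before readout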); conditions: JHH-DIPG-1 viability, CellTiter-Glo ATP luminescence
# [4] = SU-DIPG-XXV glioma cell viability, MIPE5.0 library, qHTS (AID 1347068; cut-off not given, nearly all actives have IC50 up to about 30 µM;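 on IC50: cells exposed to compound for 48 hours before viability readout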)
# [5] = circadian clock period modulators, cell-based, LOPAC library, luminescence reporter (AID 2774; call rule not given here;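 further: values are relative to mean of DMSO wells on each plate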); conditions: circadian reporter cells, at 7 µM, actives lie on both sides
# [6] = system: Hepatitis C virus NS3 helicase; test: HCV NS3 helicase inhibitors, primary screen, biochemical, fluorescence polarization, LOPAC1280 library (AID 687035; in the data active means inhibition above about 37%); conditions: Purified HCV NS3 helicase, Cy5-dT15 ssDNA binding fluorescence polarization; stronger effect = higher value; concentration not given here
# [7] = Cy5 fluorescence quenching or enhancement artefacts, artefact control for HCV NS3 helicase inhibitor project, biochemical, LOPAC1280 (AID 687037; call rule not given here); conditions: Cy5-DNA-NS3h complex fluorescence interference counterscreen
# [8] = phospholipid biosynthesis inhibitors in animal cells, primary screen, cell-based, LOPAC library, screen 4 (AID 1347384; call rule not given here); conditions: phospholipid biosynthesis inhibition screen, at 10 µM
# [9] = target: NAD(+) hydrolase SARM1 (Homo sapiens) (UniProt Q6SZW1); test: SARM1 TIR NADase inhibitors, cell lysate, NAD-Glo luminescence (AID 1508614;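 active means compound whose remaining NAD level is above about 45 nM, limit read from the data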); conditions: SAM-TIR HEK293T lysate NADase, at 1 µM, stronger effect = higher value
# [10] = LFS_MB_P medulloblastoma growth inhibition, cell-based, chromothripsis tumors, cisplatin or BGB combos (AID 1671449); conditions: LFS_MB_P medulloblastoma cells;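 further: cells exposed for 96 hours; 0% = vehicle DMSO and 100% = killing by high DMSO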
# [11] = HDN33 neuroblastoma growth inhibition, cell-based, chromothripsis tumors, cisplatin or BGB combos (AID 1671450); conditions: HDN33 neuroblastoma cells, stronger effect = higher value;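 further: cells exposed to compound for four days; 0% = vehicle DMSO and 100% = cell killing by high DMSO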
# [12] = ICB984 medulloblastoma cell growth inhibition, synergistic combos for chromothripsis tumors, cisplatin or BGB combos (AID 1671451; call rule not given here;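 further: cells exposed for 96 hours before readout; 0% = vehicle DMSO and 100% = killing by high DMSO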); conditions: ICB984 medulloblastoma cells, drug combinations, stronger effect = higher value
# [13] = LFS_MB_1R medulloblastoma cell growth inhibition, synergistic combos for chromothripsis tumors, cisplatin or BGB combos (AID 1671452); conditions: LFS_MB_1R medulloblastoma cells, stronger effect = higher value;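 further: cells exposed for 96 hours before readout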
# [14] = HTB85 osteosarcoma cell growth inhibition, synergistic combos for chromothripsis tumors, BGB or cisplatin IC20 combos (AID 1671453); conditions: HTB85 osteosarcoma cells, drug combinations, stronger effect = higher value;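 further: cells exposed for 96 hours before readout; 0% = vehicle DMSO and 100% = high DMSO killing control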
# [15] = MDA-MB-436 breast carcinoma cell growth inhibition, synergistic combos for chromothripsis tumors, BGB or cisplatin combos (AID 1671458; call rule not given here;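 further: cells exposed for 96 hours; 0% = vehicle DMSO and 100% = killing by high DMSO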); conditions: MDA-MB-436 breast carcinoma growth inhibition, drug combinations, stronger effect = higher value
# [16] = growth inhibition of BT084 medulloblastoma cells, cell-based, ICGC_MB145, cisplatin and BGB IC40 combos (AID 1671461); conditions: drug combinations, stronger effect = higher value;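 further: cells exposed to drugs for 96 hours; 0% = vehicle DMSO and 100% = high DMSO full killing control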
# [17] = growth inhibition of RCMB18 medulloblastoma cells, cell-based, cisplatin and BGB IC40 combos (AID 1671462); conditions: stronger effect = higher value;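 further: cells exposed to compound for four days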
# [18] = growth inhibition of CRL1545 osteosarcoma cells, cell-based, cisplatin and BGB IC20 combos (AID 1671464); conditions: stronger effect = higher value;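 further: cells exposed to compound for 96 hours before readout; 0% = vehicle DMSO and 100% = high DMSO killing control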
# [19] = differential killing of epithelial or mesenchymal cells, primary screen, imaging, PC-3E GFP, TEM4-18 mCherry, co-culture (AID 1345086;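 active means compounds killing one labelled cell type while sparing the other, by normalised counts and ratio limits, not self-fluorescent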;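 further: cells exposed to compound for 72 h before imaging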;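 on red/green cell ratio (normalised): normalised mesenchymal count divided by normalised epithelial count so high means epithelial killing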); conditions: imaging cell counts, at 1 µM
# [20] = system: Aerobactin synthetase IucA (Klebsiella pneumoniae); test: IucA aerobactin synthetase inhibitors, biochemical, Tocris library, absorbance (AID 1345561; call rule not given here;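 further: 100% = enzyme without compound and 0% = no enzyme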); conditions: purified IucA enzyme assay, absorbance (OD) read-out; stronger effect = lower value;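 tested at 8 µM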
# [21] = measured here: combination with BGB IC40, at 0.05 µM
# [22] = measured here: with BGB IC20 combination, at 0.5 µM
# [23] = measured here: with cisplatin IC20 combination, at 0.5 µM
# [24] = measured here: combination with cisplatin, at 0.5 µM
# NAD(+) hydrolase SARM1 (Homo sapiens), sequence (Q6SZW1 whole entry, looked up): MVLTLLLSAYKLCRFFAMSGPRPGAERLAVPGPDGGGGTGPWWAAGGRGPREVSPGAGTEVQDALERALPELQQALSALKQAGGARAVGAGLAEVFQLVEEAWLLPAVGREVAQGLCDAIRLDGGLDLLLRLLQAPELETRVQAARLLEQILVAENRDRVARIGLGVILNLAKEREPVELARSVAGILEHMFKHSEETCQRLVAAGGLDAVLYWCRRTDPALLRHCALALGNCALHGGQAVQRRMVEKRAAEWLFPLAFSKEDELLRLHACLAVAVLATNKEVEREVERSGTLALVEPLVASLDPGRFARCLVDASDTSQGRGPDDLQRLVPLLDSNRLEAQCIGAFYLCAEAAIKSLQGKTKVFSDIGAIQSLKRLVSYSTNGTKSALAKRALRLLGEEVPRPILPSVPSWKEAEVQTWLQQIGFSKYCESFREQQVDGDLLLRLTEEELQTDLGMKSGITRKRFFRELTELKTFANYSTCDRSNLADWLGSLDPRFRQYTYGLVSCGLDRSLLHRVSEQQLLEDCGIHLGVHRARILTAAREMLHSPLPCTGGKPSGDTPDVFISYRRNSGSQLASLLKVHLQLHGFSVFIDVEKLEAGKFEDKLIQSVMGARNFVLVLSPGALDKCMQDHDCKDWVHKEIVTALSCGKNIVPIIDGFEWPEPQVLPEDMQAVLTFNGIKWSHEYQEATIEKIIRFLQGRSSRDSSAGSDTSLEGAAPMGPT
compound,measurement,setting,value
C=C1/C(=C\C=C2/CCC[C@]3(C)[C@@H]([C@H](C)CCCC(C)(C)O)CC[C@@H]23)C[C@@H](O)C[C@@H]1O,survival,[1],89.6 (inactive)
same,outcome,[2],inactive
same,AC50,[3],2.35 µM (active)
same,IC50,[4],23.5 µM (active)
c1ccc(-c2ccccn2)nc1,period change,[5],-0.19 h (inactive)
same,inhibition,[6],-3% (inactive)
same,fluorescence ratio (interference),[7],1 (inactive)
same,outcome,[8],inactive
O=C(O)COCCN1CCN([C@H](c2ccccc2)c2ccc(Cl)cc2)CC1,remaining NAD,[9],10 nM (inactive)
CO[C@H]1C=CO[C@@]2(C)Oc3c(C)c(O)c4c(O)c(c5c(nc6cc(C)ccn65)c4c3C2=O)NC(=O)C(C)=CC=C[C@H](C)[C@H](O)[C@@H](C)[C@@H](O)[C@@H](C)[C@H](OC(C)=O)[C@@H]1C,inhibition,"[10]; at 0.5 µM, stronger effect = higher value",-25.7% (inactive) and 0.03% (inactive)
same,inhibition,"[10]; measured here: combination with BGB IC20, at 0.005 µM",-21% and -12.6%
same,inhibition,"[10]; measured here: combination with BGB IC40, at 0.005 µM",-15.4% and -21%
same,inhibition,[10]; [21],-19.4% and -36.7%
same,inhibition,"[10]; measured here: combination with cisplatin, at 0.5 µM, stronger effect = higher value",-19.3% and -0.506%
same,inhibition,"[10]; measured here: combination with cisplatin, at 5 µM, stronger effect = higher value",-24.8% and 7.24%
same,inhibition,"[11]; BGB combo, at 5 µM",-5.62% and -13.7%
same,inhibition,[11]; at 0.5 µM,-1.69% (inactive) and -3.15% (inactive)
same,inhibition,"[11]; cisplatin combo, at 5 µM",-20.9% and -12.7%
same,inhibition,[11]; [22],24.2% and -1.36%
same,inhibition,[11]; [23],-2.79% and 1.82%
same,inhibition,"[11]; single agent, at 5 µM",-32.3% and -1.92%
same,inhibition,"[12]; BGB IC20 combo, at 0.005 µM",0.503% and -4.57%
same,inhibition,"[12]; BGB IC40 combo, at 0.005 µM",18.5% and -33.7%
same,inhibition,"[12]; BGB IC40 combo, at 0.05 µM",-2.72% and 6.47%
same,inhibition,[12]; at 0.5 µM,-25.8% (inactive) and -13.5% (inactive)
same,inhibition,"[12]; cisplatin combo, at 0.05 µM",-2.72% and 3.11%
same,inhibition,"[12]; cisplatin combo, at 0.5 µM",-37.2% and -4.35%
same,inhibition,"[12]; cisplatin combo, at 5 µM",-14.1% and -11.2%
same,inhibition,"[12]; measured here: 5 uM single agent, at 5 µM",-18.1% and 0.267%
same,inhibition,[13]; at 0.5 µM,17.8% (inactive) and -17.4% (inactive)
same,inhibition,[13]; [21],-4.04% and -14.4%
same,inhibition,[13]; [24],-10.1% and -31.8%
same,inhibition,"[13]; measured here: combination with cisplatin, at 5 µM",-6.72% and -38.3%
same,inhibition,[14]; at 0.5 µM,-5.41% (inactive) and -9.58% (inactive)
same,inhibition,"[14]; measured here: with BGB IC20, at 0.5 µM",-40.5% and -14.9%
same,inhibition,"[14]; measured here: with BGB IC20, at 5 µM",-22.4% and -7.39%
same,inhibition,"[14]; measured here: with cisplatin IC20, at 0.5 µM",16.5% and -6.9%
same,inhibition,"[14]; measured here: with cisplatin IC20, at 5 µM",10.3% and 21%
same,inhibition,"[14]; single agent, at 5 µM",-1.97% and 12.2%
same,inhibition,[15]; at 0.5 µM,-11.8% (inactive) and -3.37% (inactive)
same,inhibition,"[15]; measured here: BGB combination, at 0.5 µM",-0.535% and -8.79%
same,inhibition,"[15]; measured here: BGB combination, at 5 µM",-3.41% and -15.2%
same,inhibition,"[15]; measured here: cisplatin combination, at 0.5 µM",-30.7% and -0.606%
same,inhibition,"[15]; measured here: cisplatin combination, at 5 µM",-23.7% and -8.55%
same,inhibition,[16]; at 0.5 µM,-17.7% (inactive) and -11.5% (inactive)
same,inhibition,"[16]; cisplatin combination, at 0.5 µM",-34% and -17.3%
same,inhibition,"[16]; cisplatin combination, at 5 µM",-37% and 5.08%
same,inhibition,"[16]; measured here: BGB IC40 combination 0.05 uM, at 0.05 µM",-7.06% and 28.8%
same,inhibition,"[16]; single agent, at 5 µM",-13.3% and -9.78%
same,inhibition,[17]; at 0.5 µM,-1.81% (inactive) and -2.64% (inactive)
same,inhibition,"[17]; cisplatin combo, at 5 µM",-11.2% and 11.2%
same,inhibition,"[17]; measured here: BGB IC40 combination, at 0.05 µM",12.8% and 1.86%
same,inhibition,[17]; [24],-36.9% and 15.4%
same,inhibition,"[17]; single agent, at 5 µM",-12% and -2.61%
same,inhibition,[18]; at 0.5 µM,8.59% (inactive) and -15.2% (inactive)
same,inhibition,[18]; [22],-1.52% and -4.42%
same,inhibition,[18]; [23],13.6% and -22.6%
same,inhibition,"[18]; single agent, at 0.05 µM",15.1% and 18%
same,inhibition,"[18]; single agent, at 5 µM",-31.6% and 28.6%
C[C@]12C=CC(=O)C=C1CC[C@@H]1[C@@H]2[C@@H](O)C[C@@]2(C)[C@H]1CC[C@]2(O)C(=O)COC(=O)CCC(=O)O,remaining NAD,[9],10 nM (inactive)
CN(C)CC/C=C1/c2ccccc2COc2ccccc21,red/green cell ratio (normalised),"[19]; actives lie on both sides, counts scaled to control wells, 1 = unselective",1.04 (inactive)
same,normalised cell number,[19]; measured here: epithelial PC-3E GFP cell survival,1.34
same,normalised cell number,[19]; measured here: mesenchymal TEM4-18 mCherry cell survival,1.4
same,remaining activity,[20],123% (inactive)
CO[C@H]1O[C@@H]2O[C@@]3(C)CC[C@H]4[C@H](C)CC[C@@H]([C@H]1C)[C@@]24OO3,outcome,[2],inactive
same,outcome,[3],inactive
same,outcome,[4],inactive
same,remaining NAD,[9],10 nM (inactive)
